Reference: ChEMBL document CHEMBL3988442, “University of Dundee, Small-Polar-MMV Screening Library” (2021)

Target: T1, Methionyl-tRNA synthetase, putative (Leishmania donovani (strain BPK282A1)) (UniProt E9BF75)
T1 sequence (whole entry): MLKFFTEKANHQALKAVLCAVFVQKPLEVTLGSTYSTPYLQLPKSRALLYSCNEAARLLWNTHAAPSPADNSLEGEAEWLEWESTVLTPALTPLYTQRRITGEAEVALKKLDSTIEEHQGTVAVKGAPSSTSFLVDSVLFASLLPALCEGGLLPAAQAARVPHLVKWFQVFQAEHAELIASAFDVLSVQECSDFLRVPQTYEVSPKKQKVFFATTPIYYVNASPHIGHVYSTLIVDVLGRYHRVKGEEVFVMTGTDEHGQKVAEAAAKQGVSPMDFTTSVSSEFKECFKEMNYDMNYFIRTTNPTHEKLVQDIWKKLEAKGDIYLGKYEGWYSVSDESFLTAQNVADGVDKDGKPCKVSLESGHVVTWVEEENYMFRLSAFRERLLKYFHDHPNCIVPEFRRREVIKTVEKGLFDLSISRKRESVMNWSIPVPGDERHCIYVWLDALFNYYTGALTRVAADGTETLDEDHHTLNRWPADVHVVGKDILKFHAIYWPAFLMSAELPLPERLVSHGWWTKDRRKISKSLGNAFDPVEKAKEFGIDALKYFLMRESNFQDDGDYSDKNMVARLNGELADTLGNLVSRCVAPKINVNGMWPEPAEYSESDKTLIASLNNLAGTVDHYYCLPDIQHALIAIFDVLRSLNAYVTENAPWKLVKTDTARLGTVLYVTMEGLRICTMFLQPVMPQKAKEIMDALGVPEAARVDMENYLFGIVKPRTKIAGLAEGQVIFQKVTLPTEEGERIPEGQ
Test: Leishmania donovani Methionine tRNA synthetase (LdMetRS):v7. Dose response assay
Assay type: functional
Design: conc 80 nM, time 150 minutes

Cc1nccn1CCCn1cncc1-c1ccc2c(c1)CCC(C)N2C (stereo unspecified)
PXC50 (BOTTOM 4.710746105, HILLSLOPE 1.396694103, MAX_EFFECT 77.77777778, TOP 100.0): 4.36
PXC50 (BOTTOM 4.776972445, HILLSLOPE 4.284267496, MAX_EFFECT 55.70469799, TOP 54.26344413): 4.56
PXC50 (BOTTOM 5.773645077, HILLSLOPE 1.775302265, MAX_EFFECT 72.6169844, TOP 100.0): 4.22
PXC50 (MAX_EFFECT 2.857142857): < 4
PXC50 (MAX_EFFECT 4.347826087): < 4

COC1CCCC(Nc2nc(Nc3ccc(F)c(F)c3)nc3c2cnn3C)C1 (stereo unspecified)
PXC50 (BOTTOM 3.912528548, HILLSLOPE 1.076870083, MAX_EFFECT 68.97196262, TOP 71.78159337): 5.18
PXC50 (BOTTOM 5.265177704, HILLSLOPE 1.728535848, MAX_EFFECT 54.8245614, TOP 53.52484427): 5.16
PXC50 (BOTTOM 8.334941311, HILLSLOPE 1.334767366, MAX_EFFECT 54.01869159, TOP 53.22848094): 5.23
PXC50 (BOTTOM -8.876719942, HILLSLOPE 0.681128814, MAX_EFFECT 53.21888412, TOP 100.0): 4.53
PXC50 (MAX_EFFECT 40.38004751): < 4
PXC50 (MAX_EFFECT 46.81933842): < 4

COc1ccc(OC)c(C2CCN(c3ccc4cc[nH]c4n3)C2)c1 (stereo unspecified)
PXC50 (BOTTOM 1.480634741, HILLSLOPE 1.299916262, MAX_EFFECT 56.52173913, TOP 100.0): 4.07
PXC50 (BOTTOM -1.247583822, HILLSLOPE 1.089672094, MAX_EFFECT 58.06451613, TOP 100.0): 4.11
PXC50 (BOTTOM -8.715782986, HILLSLOPE 1.383269592, MAX_EFFECT 51.81518152, TOP 100.0): 4.09
PXC50 (MAX_EFFECT 37.4800638): < 4
PXC50 (MAX_EFFECT 42.80230326): < 4

COc1ccccc1C1(CNc2nnc(C)c(C)c2C#N)CCCC1
PXC50 (BOTTOM 3.334115973, HILLSLOPE 1.087838863, MAX_EFFECT 53.16698656, TOP 83.15988554): 4.21
PXC50 (MAX_EFFECT 37.68115942): < 4
PXC50 (MAX_EFFECT 40.13605442): < 4
PXC50 (MAX_EFFECT 44.81658692): < 4
PXC50 (MAX_EFFECT 49.91243433): < 4

CCN(CC)c1ccc2ccc(C(=O)NC3CC3)cn12
PXC50 (MAX_EFFECT 23.88888889): < 4
PXC50 (MAX_EFFECT 27.69953052): < 4
PXC50 (MAX_EFFECT 36.60245184): < 4
PXC50 (MAX_EFFECT 45.65217391): < 4
PXC50 (MAX_EFFECT 46.2585034): < 4
